Hit rate of the full screen: of about 69,000 compounds, about 950 (1.4%) showed an effect of 50% or more. Only a selection was taken, and strong results are over-represented in it overall.
Test system: Mycobacterium tuberculosis
Experiment: Cornell M. t heat shock assay; note: in the data most compounds retested in dose-response had high values
Assay type: functional, organism-based
Design: dose or concentration left out as unconfirmed

Row | Compound | Percent Effect [%]
1 | CNC(=O)[C@H]1C[C@@H]2CN(Cc3cccc(C)c3)C[C@H]1O2.O=C(O)C(F)(F)F | 19.67
2 | O=C(O)C(F)(F)F.O=C(O)C(F)(F)F.O=C1CC2(CCN(Cc3ccncc3)C2)CN1c1ccc2c(c1)OCO2 (stereo unspecified) | -29.31
3 | Cc1nc(CN2CCCC(N(C)CCc3cccs3)C2)no1 (stereo unspecified) | 86.93
4 | CCOc1cc(CN[C@@H]2COC[C@H]2Cc2cc(C)no2)ccc1O.O=C(O)CC(O)(CC(=O)O)C(=O)O | -17.97
5 | c1csc(CN2CCCN(c3ccc(Cn4ccnc4)cn3)CC2)c1 | -13.19
6 | CS(=O)(=O)CCn1ccc(NC(=O)Cc2ccccc2Cl)n1 | -16.05
7 | CN(C)CCN1C(=O)CCC12CCCN(C(=O)N(C)C)CC2.O=C(O)C(F)(F)F (stereo unspecified) | -13.38
8 | CC(C)c1cc(NCC(O)c2ccc(F)cc2)n2nccc2n1 (stereo unspecified) | 13.68
9 | CC(=O)Nc1nc(C(=O)NCc2ccc(N3CCCC3)nc2)cs1 | -13.06
10 | CCC(C)S(=O)(=O)N1CCc2nc(C3CCNCC3)ncc2C1.Cl (stereo unspecified) | -3.075
11 | O=C(NCc1ccco1)Nc1cccc(S(=O)(=O)C(F)F)c1 | 31.42
12 | Cn1cc(CN(Cc2ccccn2)Cc2ccccc2Cl)cn1 | 20.97
13 | Cc1cc(C)n(CC2CCCN2Cc2ncc(C(C)(C)C)o2)n1 (stereo unspecified) | 52.86
14 | O=C(Cc1ccncc1)N1CCC2(CC1)CC(c1ccccc1)CO2.O=C(O)C(F)(F)F (stereo unspecified) | 53.05
15 | CC(C)(C)c1cc(CN2C[C@H]3CC[C@@H]2CN(Cc2cscn2)C3)n[nH]1 | 92.4
16 | CO[C@@H]1CC[C@H]2[C@H]1OCCN2Cc1ccc(F)cc1.O=C(O)C(F)(F)F | -14.29
17 | Cc1ccc(N2CCC3(CCN(C(=O)c4ccoc4)CC3)CC2)nn1.O=C(O)C(F)(F)F | -13.67
18 | CN1C(=O)CC(c2cnn(C)c2)C12CCN(C(=O)c1ccncc1)CC2.O=C(O)C(F)(F)F (stereo unspecified) | -21.56
19 | Cc1cc(-c2cnn(CCNC(=O)C3CC3)c2C2CC2)on1 | -1.703
20 | Clc1cccc(CNC2CCN(CCc3ccncc3)CC2)c1 | -16.56
21 | CC(C)Cc1cc(C(=O)NCC2CCCN(Cc3ccco3)C2)on1 (stereo unspecified) | 16.01

Row | Compound | Percent Effect [%]
22 | CC(C)Oc1ccc(C(=O)Cn2cnnc2[S+](C)[O-])cc1 (stereo unspecified) | 17.53
23 | CCOC(=O)N1CC(=O)N(Cc2cccc(OC)c2OC)CC(O)C1 (stereo unspecified) | 45.58
24 | CN1C[C@@H]2CC[C@H](CC1=O)N2C(=O)c1cc2ccccc2[nH]c1=O | 6.279
25 | COCCN1CCC2(CC1)C(=O)Nc1ccc(C(=O)NC(C)C)cc12.O=C(O)C(F)(F)F | -30.6
26 | C=C/C=c1\c(=C/C)oc2c(NCc3ccccc3)nc(C)nc12 | 104.3
27 | CCCOc1ccccc1CN[C@@H]1CCC[C@H]1Cc1cc(C)no1.O=C(O)CC(O)(CC(=O)O)C(=O)O | -26.27
28 | O=C1CN(Cc2nnc(-c3ccc(Br)o3)o2)CCN1 | 51.83
29 | Br.O=C(CN(C1=NCCCCC1)c1ccc(Cl)cc1)c1ccccc1 | 102
30 | CCN(CC)C(=O)CCCNC(=O)c1csc(NC2CC2)n1 | -1.337
31 | O=C(O)C(F)(F)F.O=C(O)C(F)(F)F.c1cnc(N2CCOC3(CCN(CC4CCCCC4)CC3)C2)nc1 | 13.11
32 | Cc1cnn(CC2CCCCN2Cc2ncc(C(C)(C)C)o2)c1 (stereo unspecified) | -8.099
33 | c1ccc2c(c1)CN(c1ncnc3c1CCNC3)CCO2 | 22.91
34 | CCOC(=O)c1n[nH]cc1-c1cncn1CCCn1nc(C)cc1C.Cl | 8.544
35 | CCCn1nc(C)c(-c2cncn2CCN(C)C2CCCC2)c1C.Cl | 7.382
36 | COCCC(=O)N1CC2(CCN(Cc3ccccc3Cl)CC2)C1.O=C(O)C(F)(F)F | 12.96
37 | CN1C(=O)CC(N(C)Cc2nc3ccccc3c(=O)[nH]2)C1=O (stereo unspecified) | 15.14
38 | COc1cccc(-c2nc(CNCCc3cccnc3)cs2)c1 | -0.6336
39 | CCN1C[C@@H]2[C@@H](OC)CCN(S(=O)(=O)c3ccccc3)[C@@H]2C1.O=C(O)C(F)(F)F | -5.885
40 | CN(C)Cc1nc(C(=O)N2CCCC(COc3ccc(F)cc3)C2)cs1 (stereo unspecified) | -4.47
41 | Cc1oncc1C(=O)N[C@@H]1CN(CC2CC2)C[C@@H]2CCCO[C@@H]21.O=C(O)C(F)(F)F | 28.88
42 | CN(C)C(=O)c1nc2c(s1)CCCN2Cc1ccccc1 | 1.043

Row | Compound | Percent Effect [%]
43 | COc1ccc(CN(Cc2ccccn2)Cc2cncn2C)cc1.O=C(O)CC(O)(CC(=O)O)C(=O)O | 72.33
44 | c1ccc(CNc2ccccc2N2CCCC2)nc1 | 50.65
45 | COc1cccc(C(=O)N2CCOC3(CCCN(C(C)=O)C3)C2)c1 (stereo unspecified) | 5.566
46 | O=C(O)C(F)(F)F.O=C1CC[C@H]2[C@H](CCN2c2ncccn2)N1c1ccccc1 | 21.09
47 | COc1cc2c(cc1CNC(Cc1cccs1)c1nccs1)OCCO2.Cl (stereo unspecified) | 2.723
48 | O=C(C[S+]([O-])Cc1cccc(Cl)c1)NC1CCCC1 (stereo unspecified) | -6.776
49 | CN1CCN(C)C2(CCN(Cc3ccsc3)CC2)C1=O.O=C(O)C(F)(F)F | -19.83
50 | CCn1nc(C)c(-c2cncn2Cc2ccccc2CN(C)C)c1C.Cl | 2.066
51 | CCS(=O)(=O)Nc1ccc2c(c1)C1(CCOCC1)CN2C.O=C(O)C(F)(F)F | 36
52 | O=C(O)C(F)(F)F.c1nc2c(c(C3CC3)n1)CCN(CC1CCOC1)CC2 (stereo unspecified) | 4.72
53 | COCCNc1nc(-n2nc(C)cc2C)nc2sc3c(c12)CCCC3 | 40.33
54 | O=C(O)C(F)(F)F.c1ccc(N2CCOC3(CCCN(c4ncccn4)C3)C2)nc1 (stereo unspecified) | 36.25
55 | Cc1noc(C(C)NC(=O)[C@@H](C)NC(=O)OC(C)(C)C)n1 (stereo partly specified) | 4.198
56 | O=C(O)C(F)(F)F.O=C([C@H]1C[C@H]2OCC[C@H]2N(CC2CCOCC2)C1)N1CCCCO1 | -2.02
57 | CCCS(=O)(=O)N1CCC2(CC1)CN(CC1CCOC1)c1ccccc12.O=C(O)C(F)(F)F (stereo unspecified) | 28.34
58 | CCCNC(=O)c1cn(C(C)(C)C)c2ncccc12 | 52.59
59 | CC(C)CN1C[C@H](COCc2ccccc2)Oc2ncccc2C1=O | 61.32
60 | CC(C)(C)c1n[nH]cc1CNCC1CCN(C2CC2)C1.Cl (stereo unspecified) | 85.37
61 | Cn1cc(CN2C[C@H]3CCC[C@@]3(COCC3CC3)C2)cn1.O=C(O)C(F)(F)F | 12.92

Source: ChEMBL document CHEMBL3988442, “University of Dundee, Small-Polar-MMV Screening Library” (2021)
